From PubChem BioAssay AID1159580 (chemical genetic matrix, 2015)
Several values for one entry are separate records, joined by “and”; a condition that tells them apart may be missing. Identical values can stand only once. The whole screen tested about 5,500 compounds, of which about 2,000 (36%) were called active. About 18% were inconclusive and are not listed. No stated cut-off is given here; in the data, active means normalized growth mostly below about 0.91 (no sharp cut-off); inconclusive means no clear call, values can overlap the other calls; inactive means mostly above about 0.92. The list shows a part of the results.

Experiment: chemical genetic growth profiling, strain panel (AID 1159580);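 further: tested at 20 µM; growth read once vehicle control cultures reached saturation at 30 °C; 1 = growth at the plate median or of vehicle wells; lower values mean less growth of the strain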
Settings: S. cerevisiae deletion strains, growth OD
[1] = locus YAL013W, strain DEP1, hits give low values
[2] = locus YDR150W, strain NUM1, hits give low values
[3] = locus YMR307W, strain GAS1, hits give low values
[4] = locus YNL322C, strain KRE1, hits give low values
[5] = locus YPL241C, strain CIN2, hits give low values

Measured: normalized growth

CCCCC/C=C\CC(O)/C=C/c1cccc(CC(O)CCCCO)n1 (stereo not drawn)
inactive: [1] 1.03 | locus YAL040C, strain CLN3, hits give low values 0.995 | locus YCL061C, strain MRC1 (second series), hits give low values 0.996 | [2] 1 | locus YDR363W, strain ESC2, hits give low values 1.01 | locus YER002W, strain NOP16, hits give low values 0.982 | [3] 1.01 | locus YNL153C, strain GIM3, hits give low values 1 | locus YNL175C, strain NOP13, hits give low values 0.985 | locus YNL197C, strain WHI3, hits give low values 0.974 | locus YNL224C, strain SQS1, hits give low values 0.975 | [4] 1.01 | locus YOR083W, strain WHI5 (second series), hits give low values 0.991 | [5] 0.995

CCCCCC/C=C\CCCCCCCc1cccc(O)c1C(=O)O
inactive: [1] 1.08 | locus YAL021C, strain ccr4, hits give low values 0.972 | locus YAL026C, strain drs2, hits give low values 0.979 | locus YAL030W, strain snc1, hits give low values 0.974 | locus YBL061C, strain skt5, hits give low values 0.98 | locus YBR009C, strain hhf1, hits give low values 0.997 | locus YBR021W, strain FUR4, hits give low values 0.929 | locus YBR023C, strain chs3, hits give low values 0.967 | locus YBR171W, strain sec66, hits give low values 1.05 | locus YBR229C, strain ROT2, hits give low values 0.988 | locus YBR231C, strain swc5, hits give low values 0.942 | locus YBR279W, strain paf1, hits give low values 0.984 | locus YCL011C, strain gbp2, hits give low values 0.95 | locus YCL016C, strain dcc1, hits give low values 0.989 | locus YCL029C, strain bik1, hits give low values 0.985 | locus YCL061C, strain MRC1, hits give low values 0.989 | locus YCL069W, strain vba3, hits give low values 0.938 | locus YCR088W, strain abp1, hits give low values 0.972 | locus YDL005C, strain med2, hits give low values 0.958 | locus YDL035C, strain GPR1, hits give low values 1.05 | locus YDL040C, strain nat1, hits give low values 0.967 | locus YDL074C, strain BRE1, hits give low values 0.992 | locus YDL101C, strain DUN1, hits give low values 1.01 | locus YDL185W, strain tfp1, hits give low values 1.01 | locus YDL192W, strain arf1, hits give low values 1 | locus YDR001C, strain nth1, hits give low values 0.983 | locus YDR069C, strain doa4, hits give low values 0.971 | locus YDR101C, strain arx1, hits give low values 0.987 | locus YDR137W, strain rgp1, hits give low values 0.939 | [2] 1.04 | locus YDR159W, strain sac3, hits give low values 0.974 | locus YDR162C, strain NBP2, hits give low values 1.06 | locus YDR195W, strain ref2 0.975 | locus YDR297W, strain sur2, hits give low values 0.979 | locus YDR318W, strain mcm21, hits give low values 0.995 | locus YDR334W, strain swr1, hits give low values 0.956 | locus YDR335W, strain msn5, hits give low values 0.975 | locus YDR388W, hits give low values 1.01 | locus YDR392W, strain spt3, hits give low values 0.813 | locus YDR502C, strain sam2, hits give low values 1.01 | locus YEL003W, strain gim4, hits give low values 0.982 | locus YEL037C, strain rad23, hits give low values 0.965 | locus YEL061C, strain CIN8 (second series), hits give low values 0.953 | locus YEL061C, strain CIN8, hits give low values 1.01 | locus YER015W, strain faa2, hits give low values 0.982 | locus YER016W, strain bim1, hits give low values 0.976 | locus YER110C, hits give low values 0.981 | locus YER111C, strain swi4, hits give low values 0.947 | locus YER155C, strain BEM2, hits give low values 0.991 | locus YER167W, strain BCK2, hits give low values 1.01 | locus YFR010W, strain ubp6, hits give low values 0.993 | locus YGL078C, strain dbp3, hits give low values 0.995 | locus YGL086W, strain mad1, hits give low values 0.989 | locus YGL167C, strain pmr1, hits give low values 0.966 | locus YGL173C, strain kem1, hits give low values 0.976 | locus YGL227W, strain vid30, hits give low values 0.955 | locus YGL240W, strain doc1, hits give low values 0.976 | locus YGL248W, strain PDE1, hits give low values 1.01 | locus YGL253W, strain hxk2, hits give low values 0.975 | locus YGR135W, strain pre9, hits give low values 1.03 | locus YGR252W, strain gcn5, hits give low values 1.04 | locus YHR013C, strain ard1, hits give low values 0.956 | locus YHR027C, strain rpn1, hits give low values 0.992 | locus YHR030C, strain SLT2, hits give low values 1 | locus YHR079C, strain IRE1 (second series), hits give low values 0.992 | locus YHR079C, strain IRE1, hits give low values 1.01 | locus YHR094C, strain hxt1, hits give low values 0.992 | locus YHR129C, strain ARP1, hits give low values 0.998 | locus YHR142W, strain chs7, hits give low values 0.974 | locus YHR200W, strain rpn10, hits give low values 1 | locus YIL066C, strain RNR3, hits give low values 1.03 | locus YIL073C, strain SPO22, hits give low values 1.3 | locus YIL125W, strain kgd1, hits give low values 0.994 | locus YIR030C, strain dcg1, hits give low values 0.995 | locus YJL092W, strain hpr5, hits give low values 0.941 | locus YJL095W, strain BCK1 (second series), hits give low values 0.97 | locus YJL095W, strain BCK1, hits give low values 0.991 and 0.952 | locus YJL115W, strain asf1, hits give low values 0.972 | locus YJL129C, strain trk1, hits give low values 0.914 | locus YJL134W, strain LCB3, hits give low values 1 | locus YJL154C, strain vps35, hits give low values 0.971 | locus YJL164C, strain tpk1, hits give low values 0.999 | locus YJL166W, strain qcr8, hits give low values 0.976 | locus YJL168C, strain set2, hits give low values 0.988 | locus YJL187C, strain SWE1 (second series), hits give low values 0.997 | locus YJR043C, strain POL32, hits give low values 1.06 | locus YJR066W, strain TOR1, hits give low values 0.968 | locus YKL009W, strain mrt4, hits give low values 1.02 | locus YKL068W, hits give low values 1.01 | locus YKL085W, strain MDH1 (second series), hits give low values 0.997 | locus YKL085W, strain MDH1, hits give low values 0.997 | locus YKL160W, strain elf1, hits give low values 0.997 | locus YKL190W, strain CNB1, hits give low values 1.06 | locus YKR001C, strain vps1, hits give low values 0.989 | locus YKR026C, strain gcn3, hits give low values 0.961 | locus YKR091W, strain srl3, hits give low values 0.978 | locus YLL001W, strain dnm1, hits give low values 0.988 | locus YLL026W, hits give low values 0.974 | locus YLL041C, strain sdh2, hits give low values 0.989 | locus YLR027C, strain aat2, hits give low values 0.986 | locus YLR039C, strain RIC1, hits give low values 1.01 | locus YLR058C, strain SHM2, hits give low values 1 | locus YLR102C, strain apc9, hits give low values 0.987 | locus YLR113W, strain HOG1, hits give low values 0.946 | locus YLR221C, strain rsa3, hits give low values 0.944 | locus YLR258W, strain gsy2, hits give low values 0.957 | locus YLR262C, strain YPT6 (second series), hits give low values 0.939 | locus YLR262C, strain YPT6, hits give low values 0.977 | locus YLR268W, strain sec22, hits give low values 0.991 | locus YLR320W, strain mms22, hits give low values 0.951 | locus YLR330W, strain CHS5, hits give low values 1.06 | locus YLR342W, strain FKS1 (second series), hits give low values 1.03 | locus YLR342W, strain FKS1, hits give low values 0.964 | locus YLR357W, strain rsc2, hits give low values 0.953 | locus YLR370C, strain arc18, hits give low values 0.969 | locus YLR371W, strain rom2, hits give low values 1 | locus YLR384C, strain iki3, hits give low values 0.97 | locus YLR418C, strain cdc73, hits give low values 0.953 | locus YML016C, strain PPZ1, hits give low values 0.989 | locus YML032C, strain rad52, hits give low values 1.02 | locus YML120C, strain ndi1, hits give low values 0.973 | locus YML124C, strain tub3, hits give low values 0.985 | locus YMR078C, strain ctf18, hits give low values 0.999 | locus YMR129W, hits give low values 0.963 | locus YMR205C, strain PFK2, hits give low values 1.02 | locus YMR223W, strain ubp8, hits give low values 1.01 | locus YMR231W, strain pep5, hits give low values 0.999 | locus YMR263W, strain SAP30, hits give low values 1.03 | [3] 1.01 | locus YNL067W, strain RPL9B, hits give low values 1.03 | locus YNL071W, strain lat1, hits give low values 0.97 | locus YNL183C, strain NPR1, hits give low values 0.923 | locus YNL209W, strain ssb2, hits give low values 0.974 | locus YNL233W, strain BNI4, hits give low values 1.01 | locus YNL248C, strain rpa49, hits give low values 0.983 | locus YNL250W, strain rad50, hits give low values 0.982 | locus YNL271C, strain bni1, hits give low values 0.99 | locus YNL298W, strain CLA4, hits give low values 1.01 | locus YNL307C, strain MCK1, hits give low values 0.995 | locus YNL322C, strain KRE1 (second series), hits give low values 0.949 | [4] 1 | locus YNR049C, strain mso1, hits give low values 0.973 | locus YNR052C, strain pop2, hits give low values 1.01 | locus YOL012C, strain htz1 0.359 | locus YOL147C, strain pex11, hits give low values 0.99 | locus YOR001W, strain rrp6, hits give low values 0.927 | locus YOR061W, strain CKA2, hits give low values 0.992 | locus YOR069W, strain VPS5, hits give low values 0.995 | locus YOR070C, strain gyp1, hits give low values 0.975 | locus YOR080W, strain dia2, hits give low values 0.988 | locus YOR083W, strain WHI5, hits give low values 1 | locus YOR106W, strain vam3, hits give low values 0.985 | locus YOR136W, strain idh2, hits give low values 0.988 | locus YOR144C, strain elg1, hits give low values 0.994 | locus YOR184W, strain ser1, hits give low values 0.999 | locus YOR231W, strain MKK1, hits give low values 0.997 | locus YOR265W, strain rbl2, hits give low values 0.987 | locus YOR270C, strain vph1, hits give low values 1.01 | locus YOR290C, strain snf2, hits give low values 1 | locus YOR316C, strain cot1, hits give low values 0.986 | locus YPL051W, strain arl3, hits give low values 0.974 | locus YPL078C, strain atp4, hits give low values 0.971 | locus YPL106C, strain sse1, hits give low values 1.01 | locus YPL240C, strain hsp82, hits give low values 0.959 | [5] 0.997 | locus YPL256C, strain CLN2, hits give low values 0.981 | locus YPR119W, strain clb2, hits give low values 0.985 | locus YPR141C, strain kar3, hits give low values 0.982 | locus YPR163C, strain tif3, hits give low values 0.99 | locus YPR167C, strain met16, hits give low values 1 | strain wtn01, hits give low values 0.995
active: locus YER155C, strain BEM2 (second series), hits give low values 0.843 | locus YMR058W, strain fet3, hits give low values 0.734 | locus YMR125W, strain sto1, hits give low values 0.852
